The source of these data is PubChem BioAssay.

Each structure is given as a SMILES string. Values joined by “and” are separate entries in the source; they are usually repeats but may differ in a detail not shown here. Equal values may be shown once. Active and inactive are the calls of the source.

Assay [1] deals with PRMT1 (protein arginine N-methyltransferase 1). In words: PRMT1 binders on small-molecule microarrays, primary screen, biochemical, small-molecule microarray, 635 nm fluorescence (AID 1088).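 Also: binding of Prmt1 protein to compounds spotted on small-molecule microarray slides.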 The conditions noted are these: small-molecule microarray binding, higher = more signal.
The nature of assay [2]: yeast growth modulation, basal conditions, primary screen, YJM789 clinical isolate, OD600, 24 h (AID 1089).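 Also: growth of clinical yeast isolate S. cerevisiae YJM 789 seeded 1000 cells per well; test concentration not given here.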 The conditions noted are these: S. cerevisiae YJM789 growth; higher = more signal, called active from +8 up or from −8 down unless noted.
Assay [3] can be described thus: fission yeast growth modulation, primary screen, strain 972, OD600, 24 h, no modulator (AID 1090).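 Also: basal condition with compound alone and no growth modifier present; test concentration not given here.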 The conditions noted are these: S. pombe 972 growth; higher = more signal, called active from +8 up or from −8 down unless noted.
The nature of assay [4]: S. cerevisiae growth modulation with rapamycin, primary screen, strain BY4716, OD600, 96 h (AID 1091). Also: test concentration not given here. The conditions noted are these: higher = more signal, called active from +8 up or from −8 down unless noted.
For assay [5], the target named is Torsin-1A-interacting protein 2 (Homo sapiens) (UniProt Q8NFQ8). In words: LULL1 binders on small-molecule microarray, primary screen, cell lysate, human LULL1 lysate, 635/667 nm fluorescence (AID 1092).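 Also: probe is lysate of COS7 cells overexpressing human LULL1; score merges per-feature 667 nm fluorescence with signal-to-noise.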 The conditions noted are these: hLULL1 lysate binding, 635 nm fluorescence, higher = more signal.
Torsin-1A-interacting protein 2 (Homo sapiens), sequence (Q8NFQ8 whole entry, looked up): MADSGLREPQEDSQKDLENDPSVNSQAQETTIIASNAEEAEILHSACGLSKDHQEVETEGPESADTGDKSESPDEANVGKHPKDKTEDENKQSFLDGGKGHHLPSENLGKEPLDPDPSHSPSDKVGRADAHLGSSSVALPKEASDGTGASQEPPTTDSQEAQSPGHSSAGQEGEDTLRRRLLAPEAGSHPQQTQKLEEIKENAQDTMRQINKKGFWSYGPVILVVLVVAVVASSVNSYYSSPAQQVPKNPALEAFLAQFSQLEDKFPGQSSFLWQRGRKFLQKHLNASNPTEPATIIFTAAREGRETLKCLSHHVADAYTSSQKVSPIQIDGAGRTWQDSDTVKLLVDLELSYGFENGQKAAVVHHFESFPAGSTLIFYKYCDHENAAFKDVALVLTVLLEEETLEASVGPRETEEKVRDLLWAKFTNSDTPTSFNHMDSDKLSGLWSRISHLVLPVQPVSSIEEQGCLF
A short description of assay [6]: E. coli growth modulation, two-sided OD650, primary screen, E. coli filamentation project, strain DRC41, 24 h (AID 1093).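 Also: MC1000 strain lacking acrAB efflux and sulA so SOS filamentation is blocked; test concentration not given here.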 As to conditions: OD650, 24 h; higher = more signal, called active from +8 up or from −8 down unless noted.
The nature of assay [7]: small-molecule microarray binders of probe aLefty2, primary screen, biochemical, biotinylated probe, 635/667 nm fluorescence (AID 1094).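 Also: score merges spot fluorescence near 667 nm with spot signal-to-noise ratio.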 The conditions noted are these: higher = more signal; small-molecule microarray, probe aLefty2, fluorescence unless noted.
The test system of assay [8] is Noggin (protein binding on small-molecule microarray). In words: Noggin binders on small-molecule microarray, primary screen, biochemical, 635/667 nm fluorescence (AID 1095).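 Also: score merges 667 nm feature fluorescence with signal to noise over triplicate slides.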 As to conditions: 635 nm fluorescence, higher = more signal.
Assay [9] addresses Neurogenic locus notch homolog protein 3 (Homo sapiens) (UniProt Q9UM47). Kind of assay: NOTCH3 binders on small-molecule microarray, primary screen, biochemical, 635/667 nm fluorescence (AID 1096). As to conditions: NOTCH3 binding, 635 nm fluorescence, higher = more signal.
Assay [10] can be described thus: small-molecule microarray binders of probe aEGFR, primary screen, biochemical, biotinylated probe, 635/667 nm fluorescence (AID 1097).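 Also: probe is a biotinylated anti-EGFR antibody binding compounds printed on slides; score combines fluorescence near 667 nm and signal to noise of each spot.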 The conditions noted are these: higher = more signal; small-molecule microarray, probe aEGFR, fluorescence unless noted.

Neurogenic locus notch homolog protein 3 (Homo sapiens), sequence (Q9UM47 whole entry, looked up): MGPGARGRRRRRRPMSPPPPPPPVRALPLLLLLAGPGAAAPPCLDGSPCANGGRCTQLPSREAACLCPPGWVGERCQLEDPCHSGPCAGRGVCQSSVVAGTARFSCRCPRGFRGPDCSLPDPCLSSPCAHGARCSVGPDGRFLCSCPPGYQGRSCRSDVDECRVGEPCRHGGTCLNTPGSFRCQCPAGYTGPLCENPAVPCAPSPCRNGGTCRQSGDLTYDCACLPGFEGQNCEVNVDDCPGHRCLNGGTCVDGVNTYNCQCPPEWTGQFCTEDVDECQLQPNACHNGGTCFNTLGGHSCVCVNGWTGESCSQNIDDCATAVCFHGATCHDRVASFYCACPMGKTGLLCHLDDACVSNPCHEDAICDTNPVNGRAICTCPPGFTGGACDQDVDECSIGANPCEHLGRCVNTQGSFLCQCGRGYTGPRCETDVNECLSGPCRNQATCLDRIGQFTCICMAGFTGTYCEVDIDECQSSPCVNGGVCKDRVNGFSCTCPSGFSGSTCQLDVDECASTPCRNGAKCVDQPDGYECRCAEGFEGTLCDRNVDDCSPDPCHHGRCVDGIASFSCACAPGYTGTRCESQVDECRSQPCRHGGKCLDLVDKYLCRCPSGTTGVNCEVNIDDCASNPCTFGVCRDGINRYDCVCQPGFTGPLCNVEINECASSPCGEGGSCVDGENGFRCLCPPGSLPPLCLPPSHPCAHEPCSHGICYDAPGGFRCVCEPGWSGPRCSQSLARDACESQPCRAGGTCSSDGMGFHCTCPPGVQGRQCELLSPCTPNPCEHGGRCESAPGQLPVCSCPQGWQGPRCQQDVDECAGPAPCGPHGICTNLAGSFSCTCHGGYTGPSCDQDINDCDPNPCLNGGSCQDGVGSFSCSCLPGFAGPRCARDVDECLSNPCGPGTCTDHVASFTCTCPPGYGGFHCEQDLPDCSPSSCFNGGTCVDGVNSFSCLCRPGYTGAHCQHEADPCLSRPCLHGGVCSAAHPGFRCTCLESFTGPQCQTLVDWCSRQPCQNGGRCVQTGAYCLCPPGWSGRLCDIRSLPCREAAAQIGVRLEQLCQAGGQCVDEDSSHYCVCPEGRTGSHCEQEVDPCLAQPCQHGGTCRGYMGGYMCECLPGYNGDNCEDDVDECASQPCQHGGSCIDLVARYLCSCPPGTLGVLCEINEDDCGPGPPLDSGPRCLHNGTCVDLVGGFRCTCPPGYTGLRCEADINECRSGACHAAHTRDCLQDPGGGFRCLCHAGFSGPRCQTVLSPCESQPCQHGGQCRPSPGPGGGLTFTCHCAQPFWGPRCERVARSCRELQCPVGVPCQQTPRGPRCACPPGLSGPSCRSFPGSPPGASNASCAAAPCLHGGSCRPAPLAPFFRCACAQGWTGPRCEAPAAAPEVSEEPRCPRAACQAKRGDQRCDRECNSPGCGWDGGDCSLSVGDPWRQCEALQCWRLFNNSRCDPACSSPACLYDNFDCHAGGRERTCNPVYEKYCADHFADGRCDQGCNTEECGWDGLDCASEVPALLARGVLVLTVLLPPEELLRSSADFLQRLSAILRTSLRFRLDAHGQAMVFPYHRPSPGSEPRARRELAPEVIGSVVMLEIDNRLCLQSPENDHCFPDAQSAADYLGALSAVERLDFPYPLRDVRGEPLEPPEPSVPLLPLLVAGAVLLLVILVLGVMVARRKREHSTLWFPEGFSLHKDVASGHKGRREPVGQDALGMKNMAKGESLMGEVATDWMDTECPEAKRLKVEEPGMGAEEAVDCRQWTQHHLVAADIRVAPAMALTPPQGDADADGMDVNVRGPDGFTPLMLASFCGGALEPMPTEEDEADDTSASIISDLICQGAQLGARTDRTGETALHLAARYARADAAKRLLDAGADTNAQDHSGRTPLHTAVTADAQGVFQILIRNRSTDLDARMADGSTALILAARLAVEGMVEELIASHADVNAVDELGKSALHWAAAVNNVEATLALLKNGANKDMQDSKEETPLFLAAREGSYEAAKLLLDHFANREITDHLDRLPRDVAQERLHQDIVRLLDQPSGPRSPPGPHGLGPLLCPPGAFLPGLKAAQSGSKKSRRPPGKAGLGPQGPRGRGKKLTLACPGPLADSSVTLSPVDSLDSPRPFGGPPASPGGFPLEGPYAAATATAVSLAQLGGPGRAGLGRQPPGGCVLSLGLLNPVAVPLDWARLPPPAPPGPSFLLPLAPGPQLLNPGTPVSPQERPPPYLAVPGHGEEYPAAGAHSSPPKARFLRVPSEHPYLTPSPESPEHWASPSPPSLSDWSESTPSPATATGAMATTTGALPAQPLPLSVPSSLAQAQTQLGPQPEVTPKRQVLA

For the molecule `CN1CCC(c2ccc(CO)cc2)=CC1C1CC1` (stereo not given), the composite z-score is 0.142 in [1]; -0.183 in [5]; -0.308 in assay [7]; 0.062 in assay [8]; -0.218 in assay [9]; -0.154 in assay [10]. For the same molecule, the z-score in assay [2] is -1.01 (inactive); in assay [3], -1.39 (inactive); in assay [4], 0.978 (inactive); in assay [6] it was -0.409 (inactive).
As for `CCOC(=O)[C@H]1CC=C2C(=O)Oc3ccccc3[C@@H]21`, the composite z-score was -0.162 in assay [1]; 1.55 in assay [5]; -0.134 in assay [7]; -1.09 in [8]; 0.0681 in assay [9]; -0.174 in [10]. The z-score in assay [2] was -1.73 (inactive); in [3], -5.83 (inactive); in [4] it was -1.99 (inactive); in [6] it was -0.0576 (inactive).
Consider `COC(=O)[C@@]1(Cc2ccccc2)[C@H]2c3cc(C(=O)N(C)C)[nH]c3C[C@H]2CN1C(=O)c1ccccc1`, for which the composite z-score in assay [1] was -0.94; in assay [5], 0.745; in assay [7] it was -0.0238; in assay [8] it was -1.23; in [9], -0.984; in assay [10], -0.116. Moreover, the z-score was 0.0969 (inactive) in [2], 0.8 (inactive) in assay [3], 0.98 (inactive) in assay [4] and -0.482 (inactive) in assay [6].
On to `O=P(c1ccccc1)(c1ccccc1)N1CC2(CC2)CC(O)(c2ccccc2)C1` (stereo not given), for which the composite z-score was -0.25 in assay [1]; 3.57 in assay [5]; -0.0208 in assay [7]; -0.62 in assay [8]; 0.498 in assay [9]; 0.066 in assay [10]. The z-score in assay [2] is -1.51 (inactive); in [3] it was -1.4 (inactive); in assay [4], -1.9 (inactive); in assay [6], -0.0435 (inactive).
Consider `COc1cc2c(cc1O)C=[N+](C)CC2`, for which the composite z-score is -0.592 in [1]; -0.496 in [5]; 0.0571 in assay [7]; 0.425 in assay [8]; -0.102 in assay [9]; -0.0967 in [10]. In addition, the z-score in assay [2] was -1.76 (inactive); in assay [3], -0.412 (inactive); in assay [4], -1.25 (inactive); in assay [6], -0.695 (inactive).
Regarding `COC(=O)[C@H]1[C@H](c2ccccc2)C(=O)[C@]2(O)c3ccccc3O[C@@]12c1ccccc1`, the composite z-score in assay [1] is -0.371; in [5], 0.582; in assay [7] it was -0.267; in assay [8], 0.372; in assay [9], 0.667; in [10] it was -0.12. The z-score was -1.36 (inactive) in assay [2], -0.83 (inactive) in [3], -0.713 (inactive) in assay [4] and 0.0043 (inactive) in assay [6].
On to `CN1CCC(c2ccc(CO)cc2)=CC1c1cccs1` (stereo not given), for which the composite z-score in assay [1] was -0.534; in assay [5], -1.32; in assay [7] it was -0.166; in assay [8] it was 0.269; in [9], 0.245; in assay [10], -0.0828. For the same molecule, the z-score was -0.539 (inactive) in assay [2], -2.27 (inactive) in assay [3], 2.81 (inactive) in [4] and 0.358 (inactive) in assay [6].
In the case of `OCc1ccc(C2=CC(C3CC3)N(Cc3sc4ccccc4c3Cl)CC2)cc1` (stereo not given), the composite z-score was 1.56 in assay [1]; 1.55 in assay [5]; -0.0416 in [7]; 0.448 in assay [8]; 0.68 in [9]; -0.0493 in assay [10]. For the same molecule, the z-score in [2] was -0.102 (inactive); in assay [3], -5.01 (inactive); in [4], 1.47 (inactive); in assay [6], -1.09 (inactive).
As to `C[C@@H]1OC=C2[C@@H](O)[C@H]3O[C@H]3C(=O)[C@]23[C@H]1[C@H]1C2=C([C@@H](O)[C@H]4O[C@H]4C2=O)[C@@H]3O[C@@H]1C`, the composite z-score in assay [1] is -0.259; in assay [5], -0.957; in assay [7], -0.101; in assay [8] it was 0.195; in assay [9] it was -0.186; in assay [10], -0.0689. In addition, the z-score in [2] is -0.676 (inactive); in assay [3] it was 0.585 (inactive); in assay [4], 0.0254 (inactive); in assay [6], -0.101 (inactive).
For `COC(=O)[C@@]1(Cc2ccc(F)cc2)[C@H]2c3cc(C(=O)N(C)C)[nH]c3C[C@H]2CN1C(=O)c1ccccc1`, the composite z-score in [1] was -0.128; in [5] it was 3.23; in [7] it was 0.153 [setting not given]; in [8], -0.512; in assay [9], -0.388; in [10], -0.0573 [setting not given]. Also, the z-score in assay [2] was 0.531 [setting not given] (inactive); in assay [3], 0.0211 [setting not given] (inactive); in assay [4], 0.229 [setting not given] (inactive); in assay [6] it was -0.152 [setting not given] (inactive).
Turning to `CC1N(P(=O)(c2ccccc2)c2ccccc2)CC(O)(c2ccccc2)CC12CC2` (stereo not given), the composite z-score in assay [1] was 0.453 and -1.07; in assay [5], 3.87 and 3.05; in assay [7], 0.084 and 0.644; in [8], -1.15 and -1.06; in [9], -1.14 and -0.154; in assay [10] it was -0.0565 and 0.174. Further, the z-score in assay [2] is 0.401 (inactive) and -2.96 (inactive); in [3], 0.614 (inactive) and -1.46 (inactive); in assay [4] it was 0.973 (inactive) and 0.0418 (inactive); in assay [6] it was -0.476 (inactive) and -0.172 (inactive).
Regarding `CCCc1cc2c(n1CCO)C(C)C1CN(C(=O)c3ccccc3)C(C)(C(=O)OC)C21` (stereo not given), the composite z-score was -0.147 in assay [1]; 2.94 in assay [5]; 0.851 in assay [7]; -0.562 in [8]; 0.386 in [9]; 0.427 in assay [10]. Moreover, the z-score was -0.28 (inactive) in assay [2], 1.08 (inactive) in [3], 0.158 (inactive) in assay [4] and -0.0807 (inactive) in [6].
On to `OCc1ccc(C2=CC(c3cccs3)N(Cc3cccc(OC(F)(F)F)c3)CC2)cc1` (stereo not given), for which the composite z-score was 1.08 in assay [1]; 1.1 in assay [5]; -0.145 in assay [7]; 0.257 in [8]; 0.0155 in assay [9]; -0.1 in assay [10]. In addition, the z-score is -0.583 (inactive) in assay [2], -3.83 (inactive) in assay [3], 4.58 (inactive) in assay [4] and 0.398 (inactive) in assay [6].
As for `C[C@@H]1Cc2c(cnc3c2CN(C)CC3)CO1`, the composite z-score in assay [1] is -0.377; in assay [5] it was -0.0214; in [7], -0.153; in assay [8], 0.603; in [9], -0.78; in assay [10] it was 0.0255. The z-score in assay [2] is -0.0303 (inactive); in assay [3], -0.591 (inactive); in [4], -0.582 (inactive); in assay [6], 0.262 (inactive).
Consider `COc1cc2c(cc1O)C(C)N(C)CC2` (stereo not given), for which the composite z-score in [1] is -0.474; in assay [5] it was 0.0713; in [7] it was 0.0914; in assay [8], -0.19; in assay [9], -0.245; in [10] it was 0.0841. The z-score in assay [2] was 0.051 (inactive); in assay [3], -2.28 (inactive); in assay [4], -1.65 (inactive); in assay [6] it was 0.891 (inactive).
Regarding `COC(=O)[C@H]1C(=O)c2ccccc2O[C@@](C(=O)OC)(c2ccccc2)[C@@H]1c1ccccc1`, the composite z-score in [1] was -1.47; in [5] it was -0.565; in [7] it was -0.159; in [8] it was -0.054; in assay [9] it was -1.01; in assay [10], -0.0093. Besides, the z-score in [2] was -0.644 (inactive); in assay [3] it was -1.77 (inactive); in [4], 0.225 (inactive); in [6], 0.161 (inactive).
